According to PubChem BioAssay (NCI):
“And” between values parts separate entries of the source, which are not always exact repeats. Identical values can stand only once. This is part of a sample that, as a whole, favours compounds with a hit. Of some 83,000 tested, about 20% had one in any assay.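 In brief: 96-well plates, 48 h treatment, single concentration, percent growth endpoint.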 The source made the active and inactive calls.

The compounds below were run on IGROV1 ovarian (assay: NCI-60 one-dose screen, 48 h (100 = growth as untreated, 0 = no growth, -100 = all killed)). Conditions: 10 µM.
Protocol: Growth inhibition of the IGROV1 human tumor cell line is measured as a screen for anti-cancer activity. Cells are grown in 96 well plates and exposed to the test compound for 48 hours. Compounds are tested at a single concentration, which is 10^-5 M for most compounds. The reported endpoint is percent growth (GI% or GIPRCNT), where numbers from 0 - 100% represent growth inhibition, and numbers from -100% - 0 represent cell death. For example, a value of 40 represents 60% growth inhibition. A value of 0 means no net growth occurred over the course of the experiment. A value of -40 indicates 40% of cells at the beginning of the experiment died by the end of the experiment. A value of -100 means all cells are dead at the end of the experiment.
NCI-60 Human Tumor Cell Lines Screen was performed using the standard one-dose NCI protocol, which is described in more detail at https://dtp.cancer.gov/discovery_development/nci-60/default.htm.
Compounds with GIPRCNT values below 10 were considered active. Activity score was based on GIPRCNT using the following formula: […]
Score is 0 for GIPRCNT values of 100 or above, 50 for GIPRCNT values of 0, and 100 for GIPRCNT values of -100.
`O=C(O)CCCc1ccc(N(CCCl)CCCl)cc1` was tested, and the growth was 80.2% (inactive).

Same assay, conditions: 10 µM unless noted
With `Oc1cc(N2CC2)c(O)cc1N1CC1` the growth was -38.3% (active). In the case of `CCCCCCCCCCCCCCCCCC1OCC(COC(=O)O[C@@H](C(=O)O[C@H]2C[C@@]3(O)[C@@H](OC(=O)c4ccccc4)[C@@H]4[C@]5(OC(C)=O)CO[C@@H]5C[C@H](O)[C@@]4(C)C(=O)[C@H](OC(C)=O)C(=C2C)C3(C)C)[C@@H](NC(=O)c2ccccc2)c2ccccc2)O1` (stereo not given in full), the growth was 47.6% (inactive). For `CC1(C)CN=C(NN=C(/C=C/c2ccc(C(F)(F)F)cc2)/C=C/c2ccc(C(F)(F)F)cc2)NC1`, the growth was 22% (inactive). For `O=S(=O)(F)c1cccc(Cl)c1C[P+](c1ccccc1)(c1ccccc1)c1ccccc1`, the growth was 85.4% (inactive). With `Cn1cc(C(=O)C[n+]2ccccc2)c2ccccc21` the growth was 103% (inactive). With `Cc1ccc(P(=O)(O)O)cc1` the growth was 111% (inactive). `O=C(O)c1cc([N+](=O)[O-])cc([N+](=O)[O-])c1` was tested, and the growth was 132% (inactive). `CCOC(=O)C1C(C=C(C)C)C1(C)C` (stereo not given) was tested, and the growth was 120% (inactive). In the case of `CCCC(C)SP(=S)(SC(C)CCC)SC(C)CCC` (stereo not given), the growth was 109% (inactive). `CCOC(=O)c1cncn1C(C)c1ccccc1` (stereo not given) was tested, and the growth was 107% (inactive). In the case of `[N-]=[N+]=CC(=O)CCC(=O)C=[N+]=[N-]`, the growth was 49.2% (inactive). With `ClC1OC(Cl)(Cl)C(Cl)(Cl)OC1(Cl)Cl` (stereo not given) the growth was 104% (inactive). With `Cc1ccc(N2CCN(CCC#N)CC2)cc1` the growth was 95.5% (inactive). `CCN1C(=O)NC(=O)C(C)(N2C(=O)c3c(F)c(F)c(F)c(F)c3C2=O)C1=O` (stereo not given) was tested, and the growth was -58.8% (active). With `COC12CC3(C)C(C4=CC(=O)OC4)CCC3(O)C3CCC4=CC(=O)CCC4(CO1)C32` (stereo not given) the growth was 98.6% (inactive). With `Cc1nc2ccccc2c(=O)n1-c1ccccc1F` the growth was 111% (inactive). In the case of `C=CC[PH+](c1ccccc1)c1ccccc1.C=CC[PH+](c1ccccc1)c1ccccc1.[Pt+2].[S-]c1ncccn1.[S-]c1ncccn1`, the growth was 16.3% (inactive). `C[C@@]12CCCc3coc(c31)C(=O)c1cc3c(cc12)C(=O)C1=C(NCCS1(=O)=O)C3=O` was tested, and the growth was -23.9% (active). For `O=C(CCCN1CCC2(CC1)C(=O)NCN2c1ccccc1)c1ccc(F)cc1`, the growth was 73.6% (inactive) and 29% (inactive). In the case of `O=[N+]([O-])c1cc(Cl)c(Cl)c([N+](=O)[O-])c1Cl`, the growth was 28.9% (inactive). `CCCN1C(=O)NC(=O)C(CC)(N2C(=O)c3c(F)c(F)c(F)c(F)c3C2=O)C1=O` (stereo not given) was tested, and the growth was -77.9% (active). `C[N+]1(C)CCCC1c1cccnc1` (stereo not given) was tested, and the growth was 115% (inactive). In the case of `COC(=O)C1=CCCN(C)C1`, the growth was 102% (inactive) and 145% (inactive). With `CC1(C)C=Cc2c(ccc3c2[N+]([O-])=C2C3=C[C@@]34NC(=O)[C@]5(CCCN5C3=O)C[C@@H]4C2(C)C)O1` the growth was 55.6% (inactive). In the case of `O=[N+]([O-])c1ccc(P(=O)(O)O)cc1`, the growth was 102% (inactive). In the case of `C[C@@H]1C/C=C\C(=O)O[C@H](/C=C/C#C/C=C/C(C)(C)[C@@H](O)c2cccc(O)c2Br)[C@@H](C)/C=C/[C@H](C)C[C@H](OC(N)=O)C1`, the growth was 48.6% (inactive). `COc1ccc2c(c1)c(-c1nc(-c3c[nH]c4ncccc34)cs1)cn2CCCCN1CCOCC1` was tested, and the growth was 36.1% (inactive). `O=C1C=C(N2CC2)c2ccccc2C1=O` was tested, and the growth was 70.7% (inactive). In the case of `O=C(O)C(O)c1ccc(Cl)cc1` (stereo not given), the growth was 110% (inactive) and 111% (inactive). `CC1=CC(=O)CCC12CCOC2=O` (stereo not given) was tested, and the growth was 108% (inactive). With `CCCCOCCOP(=O)(OCCOCCCC)OCCOCCCC` the growth was 119% (inactive). In the case of `COc1cc2c(cc1OC)[C@@H]1C(=O)c3ccc4c(c3O[C@@H]1CO2)C[C@H](C(C)C)O4`, the growth was 81.6% (inactive). In the case of `Oc1ccccc1C=NCCN=Cc1ccccc1O`, the growth was 118% (inactive). With `CC[C@H](C)[C@H](NC(=O)C12CC(NC)(C1)C2)C(=O)N(C)[C@H](C[C@@H](OC(C)=O)c1nc(C(=O)N[C@@H](Cc2ccccc2)C[C@H](C)C(=O)OC)cs1)C(C)C` the growth was 29.7% (inactive). In the case of `CN1CCc2cc3c(cc2C1O)OCO3` (stereo not given), the growth was 117% (inactive) and 108% (inactive). With `Cc1ccc(S(=O)(=O)n2cc([C@@]3(O)C[C@H](CSC#N)OC3=O)c3ccccc32)cc1` the growth was 71.6% (inactive). For `O=c1c2ccccc2nc(-c2ccccc2Cl)n1-c1nnc(C(F)(F)F)s1`, the growth was 37.6% (inactive). For `O=C(O)c1ccc(=O)[nH]c1`, the growth was 109% (inactive).

Same assay, conditions: 75 µM
In the case of `O=C(O)CCCc1ccc(N(CCCl)CCCl)cc1`, the growth was 50.9% (inactive).
